Source: the supplement of paper PMC12669032
Unmarked numbers belong to inactive results.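 How the source made its calls: active = AUC reduced over 20% with Padj below 0.05 in at least 2 of 3 replicates; inactive = otherwise.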

Columns and labels:
Test in all cases: growth AUC relative to DMSO control (median of replicates) (fraction); higher = more growth (less inhibition), active = hit call of the paper
Settings in all cases: 20 µM; 24 h
Akkermansia muciniphila = test system: Akkermansia muciniphila
How it was run: (§1)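 Gut bacterial monocultures were grown anaerobically at 37 °C in mGAM, starting at OD600 0.05, with 20 µM compound (1% DMSO) in round-bottom 96-well plates under pierced gas-permeable seals. OD600 was read hourly for 24 h. Area under the growth curve (minimum OD set to 0) was normalised to the plate median of DMSO controls, or to row and column medians on the industrial chemical plate. The value is the median of three biological replicates grown on separate days.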

Bacteroides caccae = test system: Bacteroides caccae
How it was run: as §1

Bacteroides clarus = test system: Bacteroides clarus
How it was run: as §1

Bacteroides dorei = test system: Bacteroides dorei
How it was run: as §1

Bacteroides stercoris = test system: Bacteroides stercoris
How it was run: as §1

[1] = test system: Bacteroides thetaiotaomicron
How it was run: as §1

Bacteroides uniformis = test system: Bacteroides uniformis
How it was run: as §1

[2] = test system: Bifidobacterium longum subsp. longum
How it was run: as §1

Clostridium difficile = test system: Clostridium difficile
How it was run: as §1

Collinsella aerofaciens = test system: Collinsella aerofaciens
How it was run: as §1

Structure (SMILES)	growth AUC (Akkermansia muciniphila)	growth AUC (Bacteroides caccae)	growth AUC (Bacteroides clarus)	growth AUC (Bacteroides dorei)	growth AUC (Bacteroides stercoris)	growth AUC [1]	growth AUC (Bacteroides uniformis)	growth AUC [2]	growth AUC (Clostridium difficile)	growth AUC (Collinsella aerofaciens)
O=c1[nH]c(Cl)c(Cl)cc1Cl	0.98	1.04	0.967	0.991	1.05	1.11	0.978	0.981	0.95	1.01
CC(CCl)OP(=O)(OC(C)CCl)OC(C)CCl (mixture of isomers)	1.14	1	0.998	0.973	0.994	1	0.958	1.05	1.02	0.951
CNC(=O)Oc1cc(C)c(N(C)C)c(C)c1	1.02	1.03	0.971	1.04	0.852	0.995	1	0.991	1.1	0.995
CCCCN(CCCC)SN(C)C(=O)Oc1cccc2c1OC(C)(C)C2	1.03	1.02	0.975	0.981	0.913	1.04	1.03	0.972	1.02	1.01
N#Cc1c[nH]cc1-c1cccc(Cl)c1Cl	0.905	0.819	0.9	0.871	0.884	0.835	0.816	1.09	0.901	0.935
CCCCNC(=O)n1c(NC(=O)OC)nc2ccccc21	1.04	0.999	0.979	1	1.01	0.999	1.02	0.984	0.955	0.993
O=CNC(N1CCN(C(NC=O)C(Cl)(Cl)Cl)CC1)C(Cl)(Cl)Cl (stereo not given)	1.13	0.947	0.923	0.849	0.879	0.919	0.985	1.08	0.957	0.938
CCOP(=S)(OCC)SCn1nnc2ccccc2c1=O	0.989	0.969	0.993	1.01	1.1	0.908	0.913	1.04	1.02	1.03
CCCCOC(=O)c1ccccc1C(=O)OCCCC	1.05	0.94	1.01	0.998	0.99	1	0.978	0.938	1.02	0.985
OCC(O)CCl (stereo not given)	1.01	1.01	0.998	1.01	1.02	0.984	1	0.965	1.01	1.01
N#Cc1nn(-c2c(Cl)cc(C(F)(F)F)cc2Cl)c(N)c1S(=O)C(F)(F)F (stereo not given)	1.07	0.964	0.881	0.897	0.95	0.986	0.895	0.951	0.966	1.04
COP(=S)(OC)Oc1ccc(S(=O)(=O)N(C)C)cc1	0.82	0.947	0.999	0.962	0.84	0.983	0.981	0.984	0.976	0.977
Cc1ccc(-c2c(Cl)nc(C#N)n2S(=O)(=O)N(C)C)cc1	0.913	0.844	0.817	0.904	0.931	0.906	0.639 (active)	1.03	0.96	1.02
C[N+]1(C)CCCCC1.[Cl-]	0.993	1.02	1.03	1.02	1.02	1.03	1.05	1.01	1.01	1.02
CN(C)C(CSS(=O)(=O)[O-])CSS(=O)(=O)O.[Na+]	1.01	1.02	0.998	1.03	1.03	0.98	1.13	1.01	0.943	0.999
CCCCC(C#N)(Cn1cncn1)c1ccc(Cl)cc1 (stereo not given)	1.04	1.02	0.952	0.98	0.861	0.984	0.975	1.04	0.985	0.959
CCCSP(=O)(OCC)SCCC	1.14	0.994	1.02	0.962	1.02	0.998	0.98	1.02	0.997	0.99
CCOP(=S)(OCC)Oc1cc(C)nc(C(C)C)n1	1.04	1.02	1	1.03	0.972	1.01	1.02	0.972	1.02	0.986
C[C@@H](Oc1ccc(Oc2ncc(C(F)(F)F)cc2Cl)cc1)C(=O)O	0.971	0.97	0.964	0.942	1.02	0.992	0.975	0.912	0.99	0.994

Structure (SMILES)	growth AUC (Akkermansia muciniphila)	growth AUC (Bacteroides caccae)	growth AUC (Bacteroides clarus)	growth AUC (Bacteroides dorei)	growth AUC (Bacteroides stercoris)	growth AUC [1]	growth AUC (Bacteroides uniformis)	growth AUC [2]	growth AUC (Clostridium difficile)	growth AUC (Collinsella aerofaciens)
C[n+]1ccc(-c2cc[n+](C)cc2)cc1.O.[Cl-].[Cl-]	0.705	0.846	1	0.996	0.996	0.996	1.03	1.02	0.947	0.947
ClC1=C(Cl)C2(Cl)C3COCC3C1(Cl)C2(Cl)Cl (stereo not given)	0.531 (active)	0.91	1.11	0.925	1.05	0.871	0.916	0.918	0.966	1.02
N#Cc1sc2c(=O)c3ccccc3c(=O)c=2sc1C#N	0.95	0.982	0.948	0.979	0.783	0.974	0.882	0.84	0.968	1.09
COP(=S)(OC)Oc1nc(Cl)c(Cl)cc1Cl	1.06	1.01	1	0.998	0.947	0.96	0.935	1.01	0.975	0.991
CC1(C)[C@H](C(=O)O[C@H](C#N)c2cccc(Oc3ccccc3)c2)[C@@H]1/C=C\C(=O)OC(C(F)(F)F)C(F)(F)F	0.955	1.01	0.976	1.02	0.92	1.03	1.01	0.931	1.03	1.07
CCC(C)(CC)c1cc(NC(=O)c2c(OC)cccc2OC)on1	1.05	1.01	0.949	1.03	1.04	0.959	0.965	1.04	1	0.959
CC(Oc1ccc(Cl)cc1Cl)C(=O)O (stereo not given)	1.09	1.02	0.987	0.942	0.981	1	0.979	1.04	1.01	0.976
CS/C(C)=N/OC(=O)N(C)SN(C)C(=O)O/N=C(\C)SC	0.98	1.02	0.943	1.05	1.09	1.03	1.02	1.04	1.01	0.932
CC1=C(C(=O)Nc2ccccc2)SCCO1	0.979	1.02	1	0.982	1.21	1.04	0.993	0.956	1	1.03
C=CCOC(=O)C(C)(C)OC(=O)c1cc(-n2c(=O)cc(C(F)(F)F)n(C)c2=O)ccc1Cl	1.14	0.949	1.01	0.969	1.09	0.974	0.975	0.96	0.964	0.961
CP(=O)(O)CC(=O)O	1.01	0.959	0.96	1.02	0.929	0.992	0.997	1.04	1.1	1.04
c1ccc(-c2ccccc2)cc1	1.09	0.985	1.03	0.967	1.22	0.969	1.01	1.03	0.948	0.963
CCOP(=O)(OCC)OCC	1.06	0.991	1.03	0.972	1.03	1.02	1.03	0.971	0.989	0.967
COc1cc(OC)nc(NC(=O)NS(=O)(=O)c2ncccc2C(F)(F)F)n1	0.985	1.02	0.977	0.991	0.908	1.02	1.02	1	1.02	0.972
CCN(CC)C(=S)[S-].O.O.O.[Na+]	0.862	0.981	1.01	0.978	1.08	0.848	1.01	0.961	1.04	0.925
ClC1=C(Cl)[C@]2(Cl)[C@@H]3[C@@H]4C[C@@H]([C@H]5O[C@@H]45)[C@@H]3[C@@]1(Cl)C2(Cl)Cl	0.945	0.98	1.01	1	0.947	0.967	0.979	1.02	0.973	0.989
CCSCCSP(=S)(OC)OC	1.09	1.02	0.996	0.996	1.07	0.992	1.01	1.03	1.03	1.09
O=c1oc2ccccc2c(O)c1C1CC(c2ccc(-c3ccccc3)cc2)Cc2ccccc21 (stereo not given)	0.831	0.895	0.66 (active)	0.904	0.00795 (active)	0.76 (active)	0.858	0.886	0.803	0.975
